According to PubChem BioAssay (Tox21):
Records with an inconclusive call do not appear. Activity calls are given as the source filed them. Unless noted, calls follow the shape of the full dose curve.

Tests used:
[1] = Nuclear factor erythroid 2-related factor 2/antioxidant responsive element (Nrf2/ARE) small molecule agonists: qHTS cell viability counter screen in human keratinocytes (AID 1919968; active = well fitted curve in the direction sought with a large enough effect in the repeat runs; an effect the other way counts as inactive or inconclusive; also: nearly all actives have a fitted effect of over 55% in size)
How it was run: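 Parallel cytotoxicity read: KeratinoSens HaCaT cells, compound treatment 23 h, viability by CellTiter-Fluor fluorescence 1 h post-reagent.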

[2] = Nuclear factor erythroid 2-related factor 2/antioxidant responsive element (Nrf2/ARE) small molecule agonists: luciferase reporter gene qHTS assay in human keratinocytes (AID 1919969); also: nearly all actives have a fitted effect of over 35% in size; also: potency is read from the fitted curve at half-maximal effect
[3] = target: Gonadotropin-releasing hormone receptor (Homo sapiens) (UniProt P30968); assay: Human gonadotropin-releasing hormone receptor (GnRHR) small molecule agonists, calcium flux assay in GnRHR-HEK293 cells (AID 1920063); also: nearly all actives have a fitted effect of over 35% in size
Gonadotropin-releasing hormone receptor (Homo sapiens), sequence (P30968 whole entry, looked up): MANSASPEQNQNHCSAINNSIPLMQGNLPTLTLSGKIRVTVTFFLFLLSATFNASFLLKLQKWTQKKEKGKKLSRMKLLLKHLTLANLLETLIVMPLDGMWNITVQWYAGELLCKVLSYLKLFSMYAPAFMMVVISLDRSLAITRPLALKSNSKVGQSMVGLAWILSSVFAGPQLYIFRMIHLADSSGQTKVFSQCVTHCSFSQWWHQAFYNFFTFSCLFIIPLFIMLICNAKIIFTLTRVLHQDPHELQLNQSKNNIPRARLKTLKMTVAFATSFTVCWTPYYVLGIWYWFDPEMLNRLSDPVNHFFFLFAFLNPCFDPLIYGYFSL
How it was run: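 Calcium flux, agonist mode, human GnRHR stably integrated in HEK293; dye 1 h at 37 C before compound; Ex/Em=480/540 kinetic read, 3 min; 15 concentrations, triplicate.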

[4] = target: KiSS-1 receptor (Homo sapiens) (UniProt Q969F8); assay: Human kisspeptin (KISS1R) small molecule agonists, calcium flux assay in KISS1R-HEK293 cells (AID 1920064; active = well fitted curve in the direction sought with a large enough effect in the repeat runs; an effect the other way counts as inactive or inconclusive)
KiSS-1 receptor (Homo sapiens), sequence (Q969F8 whole entry, looked up): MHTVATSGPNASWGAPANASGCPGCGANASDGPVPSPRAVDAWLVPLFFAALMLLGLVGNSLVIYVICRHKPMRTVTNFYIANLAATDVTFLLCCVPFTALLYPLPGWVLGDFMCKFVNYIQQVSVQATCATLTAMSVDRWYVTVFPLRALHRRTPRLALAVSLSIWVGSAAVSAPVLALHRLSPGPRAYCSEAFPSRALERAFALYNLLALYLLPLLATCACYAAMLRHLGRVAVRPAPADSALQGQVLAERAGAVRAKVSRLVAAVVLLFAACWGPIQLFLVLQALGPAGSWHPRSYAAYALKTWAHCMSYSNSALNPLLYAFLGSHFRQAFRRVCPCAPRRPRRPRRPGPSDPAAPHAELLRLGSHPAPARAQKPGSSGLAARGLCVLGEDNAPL
How it was run: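 Triplicate 15-concentration series were applied to dye-loaded human KISS1R HEK293 cells, and agonist-evoked calcium fluorescence was captured for 3 min.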

[5] = G protein-coupled receptor (GPCR) small molecule agonists, calcium flux assay: HEK293 wild type cell line counter screen (AID 1920065)
How it was run: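 Non-specific calcium responders were flagged by adding DMSO-dissolved compounds to dye-loaded cells and reading 480/540 nm fluorescence each second for 3 min; ATP served as positive control.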

[6] = p53 small molecule agonists, cell-based qHTS assay with human liver microsomes (AID 1963577)
How it was run: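 p53RE-bla cells, 4,000/well, compound added after 5 h, with human liver microsomes 0.5 mg/mL and NADPH 0.5 mg/mL final; 16 h at 37 C, then LiveBLAzer 2 h RT, fluorescence.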

[7] = p53 small molecule agonists, cell-based qHTS assay with rat liver microsomes (AID 1963578)
How it was run: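 p53RE-bla cells, 4,000/well, pre-incubated 5 h, then given compounds plus rat liver microsomes (0.5 mg/mL final) and NADPH (0.5 mg/mL final). Incubation 16 h at 37 C; beta-lactamase reporter read by LiveBLAzer fluorescence after 2 h at room temperature.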

[8] = p53 small molecule agonists, cell-based qHTS assay with human liver microsomes: qHTS cell viability counter screen (AID 1963579); also: nearly all actives have a fitted effect of over 45% in size
How it was run: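 p53RE-bla cells, 4,000/well, dosed 5 hours after plating, with human liver microsomes (0.5 mg/mL final) plus NADPH (0.5 mg/mL final), 16 hours at 37 C. Viability read as CellTiter-Glo luminescence after 30 min at room temperature.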

[9] = p53 small molecule agonists, cell-based qHTS assay with rat liver microsomes: qHTS cell viability counter screen (AID 1963580); also: nearly all actives have a fitted effect of over 45% in size
How it was run: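 Cytotoxicity counter screen: intracellular ATP read by CellTiter-Glo luminescence in the p53 reporter wells. HCT-116 p53RE-bla cells were treated for 16 h at 37 C alongside rat liver microsomes and NADPH, each 0.5 mg/mL final.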

[10] = p53 small molecule agonists, cell-based qHTS assay: qHTS cell viability counter screen (AID 1963581); also: nearly all actives have a fitted effect of over 45% in size
How it was run: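 Multiplexed with the reporter read, a CellTiter-Glo step (30 min, room temperature) gauges ATP-based viability of HCT-116 p53RE-bla cells after 16 h compound incubation at 37 C.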

[11] = p53 small molecule agonists, cell-based qHTS assay (AID 1963582; active = well fitted activation curve with a large enough effect in the signal ratio in the repeat runs, not every such curve was filed as active; the % refers to the signal ratio; also: potency is read from the fitted curve at half-maximal effect)
How it was run: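 Beta-lactamase reporter cells (p53RE-bla) treated with compounds for 16 h at 37 C; FRET substrate, 2 h, room temperature; fluorescence intensity.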

[12] = target: 5-hydroxytryptamine receptor 2A (Homo sapiens) (UniProt P28223); assay: 5-hydroxytryptamine receptor 2A (HTR2A) small molecule antagonists, cell-based qHTS assay (AID 1963586); also: nearly all actives have a fitted effect of over 45% in size
5-hydroxytryptamine receptor 2A (Homo sapiens), sequence (P28223 whole entry, looked up): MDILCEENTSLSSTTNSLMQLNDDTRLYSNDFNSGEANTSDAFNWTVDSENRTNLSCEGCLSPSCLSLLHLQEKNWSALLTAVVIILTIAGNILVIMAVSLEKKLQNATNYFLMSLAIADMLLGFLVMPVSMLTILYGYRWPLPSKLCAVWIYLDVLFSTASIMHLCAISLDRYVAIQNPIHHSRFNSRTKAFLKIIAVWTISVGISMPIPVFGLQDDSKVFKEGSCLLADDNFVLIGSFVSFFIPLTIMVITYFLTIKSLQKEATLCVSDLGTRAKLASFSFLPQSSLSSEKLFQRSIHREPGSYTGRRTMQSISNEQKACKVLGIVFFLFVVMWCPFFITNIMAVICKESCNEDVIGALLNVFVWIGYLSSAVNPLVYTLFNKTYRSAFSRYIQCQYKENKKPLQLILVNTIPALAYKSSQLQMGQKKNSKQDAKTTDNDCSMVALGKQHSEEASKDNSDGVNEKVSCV
How it was run: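 CHO cells stably expressing human HTR2A were plated for 18 h at 37 C, then loaded with calcium dye for 1 h. Compounds were preincubated 5 min at room temperature before DOI (4 nM solution) was added. Kinetic fluorescence was read for 3 min.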

[13] = target: 5-hydroxytryptamine receptor 2A (Homo sapiens) (UniProt P28223); assay: 5-hydroxytryptamine receptor 2A (HTR2A) small molecule agonists, cell-based qHTS assay (AID 1963587); also: nearly all actives have a fitted effect of over 30% in size
How it was run: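 Kinetic calcium-flux fluorescence (2 min, 1 sec intervals) after compound addition in agonist mode. HTR2A-CHO cells were cultured 18 h, then dye-loaded 1 h at 37 C.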

[14] = target: Muscarinic acetylcholine receptor M1 (Homo sapiens) (UniProt P11229); assay: Cholinergic receptor muscarinic 1 (CHRM1) small molecule antagonists, cell-based qHTS assay (AID 1963588); also: nearly all actives have a fitted effect of over 40% in size
Muscarinic acetylcholine receptor M1 (Homo sapiens), sequence (P11229 whole entry, looked up): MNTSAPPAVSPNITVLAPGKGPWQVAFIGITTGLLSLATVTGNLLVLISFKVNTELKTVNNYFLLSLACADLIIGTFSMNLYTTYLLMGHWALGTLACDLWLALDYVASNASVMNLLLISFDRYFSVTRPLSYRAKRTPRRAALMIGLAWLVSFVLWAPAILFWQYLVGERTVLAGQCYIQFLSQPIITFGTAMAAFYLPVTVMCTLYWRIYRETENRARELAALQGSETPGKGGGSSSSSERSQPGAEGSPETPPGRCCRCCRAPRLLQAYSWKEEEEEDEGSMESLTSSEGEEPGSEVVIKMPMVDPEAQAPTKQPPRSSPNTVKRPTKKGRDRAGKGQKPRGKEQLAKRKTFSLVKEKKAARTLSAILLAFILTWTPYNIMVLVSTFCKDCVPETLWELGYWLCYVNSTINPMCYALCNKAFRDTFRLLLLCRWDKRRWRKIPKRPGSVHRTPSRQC
How it was run: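 Compounds were tested at 15 concentrations in three independent runs. Dye-loaded CHRM1-CHO cells were exposed 5 min at room temperature before stimulation by acetylcholine added at 50nM. Intracellular calcium was read kinetically on FDSS for 3 min.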

[15] = target: Muscarinic acetylcholine receptor M1 (Homo sapiens) (UniProt P11229); assay: Cholinergic receptor muscarinic 1 (CHRM1) small molecule agonists, cell-based qHTS assay (AID 1963589); also: nearly all actives have a fitted effect of over 35% in size
How it was run: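 qHTS, 15-point titration, 3 independent runs: compounds pin-transferred onto dye-loaded CHRM1-CHO cells (human M1), calcium fluorescence followed every second to detect agonism.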

[16] = cAMP Responsive Elements (CRE) small molecule antagonists, cell-based qHTS assay (AID 1963591; active = well fitted inhibition curve with a large enough effect in the signal ratio in the repeat runs, not every such curve was filed as active; the % refers to the signal ratio)
How it was run: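 Fluorescence intensity from cleaved LiveBLAzer B/G substrate (2 h, room temperature) quantified CRE-bla activity in HEK 293T cells exposed 3 h to compound with 0.25 uM final NKH477.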

[17] = target: Beta-2 adrenergic receptor (Homo sapiens) (UniProt P07550); assay: Adrenergic beta2 receptor (ADRB2) small molecule antagonists, cell-based qHTS assay (AID 1963592); also: series mostly up to about 92 µM; nearly all actives have a fitted effect of over 50% in size
Beta-2 adrenergic receptor (Homo sapiens), sequence (P07550 whole entry, looked up): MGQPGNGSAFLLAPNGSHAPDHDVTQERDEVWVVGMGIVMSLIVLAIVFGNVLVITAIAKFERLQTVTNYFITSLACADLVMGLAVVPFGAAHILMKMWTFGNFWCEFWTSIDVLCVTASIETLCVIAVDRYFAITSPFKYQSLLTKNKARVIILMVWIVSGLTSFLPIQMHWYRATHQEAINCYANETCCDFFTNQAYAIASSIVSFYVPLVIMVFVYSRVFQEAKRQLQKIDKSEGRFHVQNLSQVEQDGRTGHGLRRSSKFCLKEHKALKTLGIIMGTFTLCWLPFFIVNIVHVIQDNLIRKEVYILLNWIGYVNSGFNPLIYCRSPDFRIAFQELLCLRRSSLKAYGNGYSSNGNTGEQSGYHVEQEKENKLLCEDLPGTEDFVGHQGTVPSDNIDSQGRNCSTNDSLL
How it was run: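 Assay format: CHO-ADRB2 cells, 18-20hr seeding at 37C/5% CO2, then compound plus 1nM isoproterenol agonist mix for 0.5hr RT. Homogeneous time-resolved fluorescence cAMP detection after 1hr, expressed as 665/615 nm ratio.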

[18] = target: D(2) dopamine receptor (Homo sapiens) (UniProt P14416); assay: Dopamine D2 receptor (DRD2) small molecule agonists, cell-based qHTS assay (AID 1963594); also: nearly all actives have a fitted effect of over 35% in size
D(2) dopamine receptor (Homo sapiens), sequence (P14416 whole entry, looked up): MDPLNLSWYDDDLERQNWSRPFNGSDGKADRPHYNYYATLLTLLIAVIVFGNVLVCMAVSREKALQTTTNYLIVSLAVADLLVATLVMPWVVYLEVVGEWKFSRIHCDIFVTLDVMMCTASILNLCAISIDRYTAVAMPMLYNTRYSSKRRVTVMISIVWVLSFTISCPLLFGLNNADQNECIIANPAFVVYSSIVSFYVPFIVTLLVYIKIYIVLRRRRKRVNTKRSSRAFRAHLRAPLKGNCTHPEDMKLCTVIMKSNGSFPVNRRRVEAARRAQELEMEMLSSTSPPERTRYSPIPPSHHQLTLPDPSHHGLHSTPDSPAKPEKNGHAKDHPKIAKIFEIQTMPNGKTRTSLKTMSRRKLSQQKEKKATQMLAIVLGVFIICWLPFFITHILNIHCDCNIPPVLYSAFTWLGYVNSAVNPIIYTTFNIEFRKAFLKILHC
How it was run: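 cAMP accumulation in DRD2-HEK293 cells measured by HTRF after 1 h detection; compounds added 10 min before NKH477 (200nM […]) forskolin-analogue stimulation, 30 min at room temperature, with Ro20-1724 present at 0.1 mM final.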

[19] = target: D(2) dopamine receptor (Homo sapiens) (UniProt P14416); assay: Dopamine D2 receptor (DRD2) small molecule antagonists, cell-based qHTS assay (AID 1963595; active = well fitted inhibition curve with a large enough effect in the signal ratio in the repeat runs, with a control signal flat; the % refers to the signal ratio)
How it was run: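 HEK293 cells stably expressing DRD2 were preincubated with 0.1 mM Ro20-1724, then with compound for 10 min at room temperature. Cells were stimulated with 200 nM NKH477 plus 12 nM quinpirole for 30 min, and cAMP was read by HTRF.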

[20] = cAMP Responsive Elements (CRE) small molecule agonists, cell-based qHTS assay (AID 1963590)
How it was run: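 Quantitative HTS for CRE agonists: HEK 293T CRE-bla cells, overnight plating, 3 h compound incubation at 37 C/5% CO2, then 2 h room-temperature LiveBLAzer B/G FRET substrate loading.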
% is scaled to controls: 0 for no effect and ±100 for the full control effect.

COc1cnc(OC)n2nc(NS(=O)(=O)c3c(OCC(F)F)cccc3C(F)(F)F)nc12
inactive: Potency [1] | Potency [2] | Potency [3] | Potency [4] | Potency [5] | Potency [6] | Potency [7] | Potency [8] | Potency [9] | Potency [10] | Potency [11] | Potency [12] | Potency [13] | Potency [14] | Potency [15] | Potency [16] | Potency [17] | Potency [18] | Potency [19]

Cc1c([N+](=O)[O-])cc2c(c1[N+](=O)[O-])C(C)(C)CC2(C)C
inactive: Potency [1] | Potency [3] | Potency [4] | Potency [5] | Potency [6] | Potency [7] | Potency [8] | Potency [9] | Potency [10] | Potency [11] | Potency [12] | Potency [13] | Potency [14] | Potency [15] | Potency [20] | Potency [17] | Potency [18] | Potency [19]
active: Potency [2] 48.6 µM

O=C(NC(=O)c1c(F)cccc1F)Nc1cc(Cl)c(Oc2ncc(C(F)(F)F)cc2Cl)c(Cl)c1
inactive: Potency [1] | Potency [2] | Potency [3] | Potency [4] | Potency [5] | Potency [6] | Potency [7] | Potency [8] | Potency [9] | Potency [10] | Potency [12] | Potency [13] | Potency [14] | Potency [15] | Potency [17] | Potency [18]
active: Potency [11] 17.5 µM

CC(Cc1ccccc1)NCc1ccccc1Cl (stereo not drawn)
inactive: Potency [1] | Potency [2] | Potency [3] | Potency [4] | Potency [5] | Potency [6] | Potency [7] | Potency [8] | Potency [9] | Potency [10] | Potency [11] | Potency [12] | Potency [13] | Potency [14] | Potency [15] | Potency [20] | Potency [16] | Potency [18]

CCC(COC(=O)c1cc(OC)c(OC)c(OC)c1)(c1ccccc1)N(C)C (stereo not drawn)
inactive: Potency [1] | Potency [2] | Potency [3] | Potency [4] | Potency [5] | Potency [6] | Potency [7] | Potency [8] | Potency [9] | Potency [10] | Potency [11] | Potency [12] | Potency [13] | Potency [14] | Potency [15] | Potency [17] | Potency [18]

CCCCCCC(=O)CCCCCC/C=C/C[C@@H](O)[C@H](O)[C@@](N)(CO)C(=O)O
inactive: activity change, negative = cytotoxicity [1] -1.3% [at 19 µM] | activity, positive = activation [2] -3.71% [at 19 µM] | activity change [3] 0.629% [at 11.8 µM, active compounds read high] | activation [4] 0.0857% [at 15.8 µM] | activation [5] 0.714% [at 11.8 µM] | activation [6] 4.34% [at 13.5 µM] | activation [7] 0.608% [at 13.6 µM] | activity change, negative = cytotoxicity [8] 0.682% [at 13.5 µM] | activity change, negative = cytotoxicity [9] -0.611% [at 13.5 µM] | activity change, negative = cytotoxicity [10] 17.4% [at 13.5 µM] | activation [11] 0.605% [at 13.5 µM] | activity, negative = inhibition [12] 87.4% [at 12.7 µM] | activation [13] 2.62% [at 15.9 µM] | activity, negative = inhibition [14] 3.07% [at 12.6 µM] | activation [15] -0.559% [at 15.8 µM] | activation [20] 3.57% [at 19 µM] | activity change, negative = inhibition [16] -12.2% [at 18.9 µM] | activity change, negative = inhibition [17] 9.53% [at 19 µM]
